# In PubChem BioAssay (Tox21):
# Inconclusive results are not listed. Calls of active or inactive are those of the source. The call rests on the fitted dose curve; in most records, active means well fitted activation curve with a large enough effect in the repeat runs; inconclusive means weak or mixed curves; inactive means flat fitted curve, though single readings scatter.
# Assay: A CellTox Green Cytotoxicity Assay to monitor cytotoxicity in HEK293 cells - 24 hour (AID 1224875); further: nearly all actives have a fitted effect of over 45% in size
# Details: CellTox Green fluorescence; series mostly up to 76.8 µM; activity change: at the top concentration
# Procedure, shortened: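 Cells (HEK293, 600/well) and dye reagent are dispensed together. After 5 h at 37 C, 23 nL compound is pinned in. Plates stay at 37 C for 40 h with fluorescence read at 0h, 8h, 16h, 24h, 32h and 40h.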
# On the % scale 0 is the no-effect control and ±100 the full control effect; potency means the concentration at half of the fitted maximal effect.
SMILES,Potency,activity change
CCCCCCCCc1ccc(S(=O)(=O)O)cc1,48.6 µM (active),–
CC1=C(CC(=O)O)c2cc(F)ccc2/C1=C\c1ccc(S(C)(=O)=O)cc1,–,"0.438% [at 35.3 µM, stronger effect = higher value] (inactive)"
CC(C)NCC(O)COc1ccc(CCOCC2CC2)cc1 (centres undefined),–,"2.17% [at 35.3 µM, stronger effect = higher value] (inactive)"
C1CCOC1,–,-4.42% (inactive)
C=O,–,-4.26% (inactive)
COc1nc(C)nc(NC(=O)NS(=O)(=O)c2ccccc2OCCCl)n1,–,5.06% (inactive)
O=C(O)[C@@H]1CSCN1,–,"1.1% [at 35.3 µM, stronger effect = higher value] (inactive)"
O=C(O)[C@@H](O)[C@H](O)[C@H](O)[C@@H](O)C(=O)O,–,"-17.8% [at 35.3 µM, stronger effect = higher value] (inactive)"
CN1CCN(C2=Nc3ccccc3Oc3ccc(Cl)cc32)CC1,–,"-1.57% [at 35.3 µM, stronger effect = higher value] (inactive)"
CC(C)O,–,14.4% (inactive)
CCC1(C)NC(=O)NC1=O (centres undefined),–,-5.96% (inactive)
CC/C=C\CCOC(=O)C(C)C,–,1.27% (inactive)
CCCCCCCOC(=O)CCC,–,28.6% (inactive)
CCCCCCC,–,9.47% (inactive)
OCCN1CCN(CCO)CC1,–,-12.7% (inactive)
O=C1CCCc2ccccc21,–,-3.71% (inactive)
O=C1C=CC(=O)O1,–,-0.177% (inactive)
O=C(O)c1ccccc1Nc1cc(Cl)ccc1C(=O)O,–,"-4.95% [at 15.8 µM, stronger effect = higher value] (inactive)"
CCc1cc2cc(OC)c(OC)cc2c(Cc2ccccc2)n1,–,"-5.63% [at 35.3 µM, stronger effect = higher value] (inactive)"
CN1CCC[C@@H]1Cc1c[nH]c2ccc(CCS(=O)(=O)c3ccccc3)cc12,–,"2.92% [at 35.3 µM, stronger effect = higher value] (inactive)"

SMILES,Potency,activity change
Cc1cc2nc(N)sc2cc1C,–,2.04% (inactive)
CCCNC(C)C(=O)Nc1c(C)csc1C(=O)OC (centres undefined),–,"-13.1% [at 35.3 µM, stronger effect = higher value] (inactive)"
Cc1cc(NS(=O)(=O)c2ccc(N)cc2)nc(C)n1,–,"-15.8% [at 35.3 µM, stronger effect = higher value] (inactive)"
CCCCCCCCCCCCCCCCOP(=O)([O-])OCC[N+](C)(C)C,–,"27.6% [at 35.3 µM, stronger effect = higher value] (inactive)"
NC1=NCC2c3ccccc3Cc3ccccc3N12 (centres undefined),–,"-22.8% [at 35.3 µM, stronger effect = higher value] (inactive)"
Cc1ccc(C)c(N)c1,–,6% (inactive)
O=C1N(c2ccccc2)c2ccccc2C1(Cc1ccncc1)Cc1ccncc1,–,"-7.5% [at 35.3 µM, stronger effect = higher value] (inactive)"
COC(=O)c1ccc(OC)cc1,–,1.03% (inactive)
Cc1ccsc1C(=CCCN1CCC[C@@H](C(=O)O)C1)c1sccc1C,–,"-0.111% [at 35.3 µM, stronger effect = higher value] (inactive)"
CC1=NN(c2cc(Cl)c(S(=O)(=O)O)cc2Cl)C(=O)C1N=Nc1ccc(S(=O)(=O)O)cc1 (centres undefined),–,-8.74% (inactive)
Cc1onc(-c2ccccc2)c1C(=O)Cl,–,"-3.98% [at 35.3 µM, stronger effect = higher value] (inactive)"
CCCCCOc1ccc(C2SC(=O)NC2=O)cc1OCC (centres undefined),–,"-0.746% [at 35.3 µM, stronger effect = higher value] (inactive)"
C=CCCC=C,–,14.4% (inactive)
CCCCCCCCOC(=O)CCCCCCCCC(=O)OCCCCCCCC,–,18.4% (inactive)
CC1=CC(=O)CC(C)(C)C1=O,–,0.438% (inactive)
CN1CCN(c2c(F)cc3c(=O)c(C(=O)O)cn4c3c2SCC4)CC1,–,"-10.8% [at 35.3 µM, stronger effect = higher value] (inactive)"
CCC(=O)O[C@]1(C(=O)SCF)[C@H](C)C[C@H]2[C@@H]3C[C@H](F)C4=CC(=O)C=C[C@]4(C)[C@@]3(F)[C@@H](O)C[C@@]21C,–,"6.64% [at 35.3 µM, stronger effect = higher value] (inactive)"
NS(=O)(=O)c1cc(-c2nn[nH]n2)c(NCc2cccs2)cc1Cl,–,"5.05% [at 35.3 µM, stronger effect = higher value] (inactive)"
CCN1CC(CCN2CCOCC2)C(c2ccccc2)(c2ccccc2)C1=O (centres undefined),–,"3.24% [at 35.3 µM, stronger effect = higher value] (inactive)"
